Experiment [1] has as its target Bile acid receptor (Homo sapiens) (UniProt Q96RI1). Nature of the experiment: ATG_IR1_CIS: Attagene CIS-FACTORIAL HepG2 Assay for human Nuclear Receptor Subfamily 1 Group H Member 4 (NR1H4), IR1 submotif (AID 2282946; active = hit-call score of the fitted dose curve at least 0.9, where 1 is the maximum; inactive = score below 0.9). Conditions: IR1 reporter transcription, actives raise or lower the signal. The method in brief:
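Readout: reporter transcript levels by RT-PCR with fluorescent capillary electrophoresis, from HepG2 cells transiently transfected with multiplexed cis-regulated reporters and dosed 24 h. Gain- or loss-of-signal fitted versus DMSO negative control.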

A short description of experiment [2]: ATG_GAL4_TRANS: Attagene TRANS-FACTORIAL HepG2 Assay for GAL4 (Internal Marker) (AID 2282976). The conditions noted are these: HepG2 Attagene TRANS GAL4 internal marker reporter. The method in brief: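 First, HepG2 cells were transfected with reporter units under GAL4-UAS control. Next, they were treated with chemical for 24 h. Finally, RNA was reverse-transcribed, PCR-amplified, FAM-labelled and resolved by capillary electrophoresis, with induction scored against DMSO.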

The target in experiment [3] is Nuclear receptor subfamily 4 group A member 2 (Homo sapiens) (UniProt P43354). Nature of the experiment: ATG_NURR1_TRANS: Attagene TRANS-FACTORIAL HepG2 Assay for human Nuclear Receptor Related Protein 1 (NURR1) (AID 2282985). The conditions noted are these: HepG2 Attagene TRANS reporter, mRNA readout. The method in brief:
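Chimeric NR-Gal4 proteins were expressed in human HepG2 cells bearing GAL4-UAS reporter units, and induced reporter mRNA was quantified 24 h post-dosing by RT-PCR and capillary electrophoresis.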

For experiment [4], the target named is human Peroxisome Proliferator-activated Receptor delta (PPARd), PPARD (gene 5467) (UniProt Q03181). Nature of the experiment: ATG_PPARd_TRANS: Attagene TRANS-FACTORIAL HepG2 Assay for human Peroxisome Proliferator-activated Receptor delta (PPARd) (AID 2283002). The procedure, abridged:
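Measured quantity: GAL4-UAS reporter transcript induction in HepG2 after 24 h chemical dosing, with NR-Gal4 chimeras supplied by transient transfection. Detection by RT-PCR and capillary electrophoresis; upward fit against DMSO.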

Experiment [5] deals with Nuclear receptor subfamily 1 group I member 2 (Homo sapiens) (UniProt O75469). Put plainly: ATG_PXR_TRANS: Attagene TRANS-FACTORIAL HepG2 Assay for human Pregnane X Receptor (PXR) (AID 2283008). The method in brief: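 Transient HepG2 transfectants carrying multiplexed reporter transcription units; PXR activity read through a Gal4 chimera. 24 h exposure. RT-PCR/CE fluorescence; upward curve fit referenced to DMSO.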

The target of experiment [6] is human Vitamin D Receptor (VDR), VDR (gene 7421) (UniProt P11473). Nature of the experiment: ATG_VDR_TRANS: Attagene TRANS-FACTORIAL HepG2 Assay for human Vitamin D Receptor (VDR) (AID 2283022). The method in brief: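 Steps: transfect HepG2 with GAL4-UAS-driven reporter constructs; dose compounds 24 h; isolate RNA, reverse-transcribe, PCR-amplify with 6-FAM-labelled primer extension and HpaI digestion; quantify fragments by capillary electrophoresis relative to DMSO.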

The nature of experiment [7]: CCTE_Harrill_HTTr_Viability_MCF7: CCTE's 6-hour Cell Viability Assessment for the High-Throughput Transcriptomics (HTTr) Platform, in MCF-7 cells cultured in DMEM + 10% fetal bovine serum, Harrill Lab (AID 2284010; active = hit-call score of the fitted dose curve at least 0.9, where 1 is the maximum; inactive = score below 0.9). The procedure, abridged: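 Eight-point concentration series, six-hour exposure. Propidium iodide exclusion imaged to assess membrane integrity as a cytotoxicity readout; bidirectional fitting was done with DMSO as negative control and activity baseline.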

In experiment [8] the target is Retinoic acid receptor alpha (Homo sapiens) (UniProt P10276). Put plainly: ATG_DR5_RAR_CIS: Attagene CIS-FACTORIAL HepG2 Assay for human Retinoic Acid Receptor Alpha (RARE), DR5 submotif (AID 2282934; active = hit-call score of the fitted dose curve at least 0.9, where 1 is the maximum; inactive = score below 0.9). Conditions: HepG2 Attagene cis-factorial RARE DR5 reporter, mRNA; actives raise or lower the signal. The procedure, abridged:
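Transfected HepG2 reporter cells are exposed to chemicals for 24 h. Then RNA is extracted and the DR5 element reporter transcript is measured by RT-PCR and capillary electrophoresis, with bidirectional curve fitting relative to DMSO.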

For experiment [9], the target named is Oxysterols receptor LXR-beta (Homo sapiens) (UniProt P55055). Nature of the experiment: ATG_LXRb_TRANS: Attagene TRANS-FACTORIAL HepG2 Assay for human Liver X Receptor beta (LXRb) (AID 2282981). The conditions noted are these: HepG2 Attagene TRANS GAL4-LXRb reporter, mRNA. The method in brief: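 Liver-derived HepG2 cells transfected with Gal4-responsive reporters were dosed for 24 h. Activation was scored as rise in reporter mRNA, by RT-PCR and capillary electrophoresis, above DMSO baseline.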

The target of experiment [10] is Hepatocyte nuclear factor 4-alpha (Homo sapiens) (UniProt P41235). Put plainly: ATG_HNF4a_TRANS: Attagene TRANS-FACTORIAL HepG2 Assay for human Hepatocyte Nuclear Factor 4 alpha (HNF4a) (AID 2282982). The conditions noted are these: HepG2 HNF4a transactivation reporter, mRNA readout. The procedure, abridged:
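Using HepG2 liver cells transfected with GAL4-UAS reporter units, chemical-induced mRNA increases were assessed after 24 hours. Fluorescent RT-PCR fragments were separated by capillary electrophoresis and compared with DMSO negative controls.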

The target of experiment [11] is human Peroxisome Proliferator-activated Receptor alpha (PPARa), PPARA (gene 5465) (UniProt Q07869). Put plainly: ATG_PPARa_TRANS: Attagene TRANS-FACTORIAL HepG2 Assay for human Peroxisome Proliferator-activated Receptor alpha (PPARa) (AID 2283001).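 For AC50: potency for gain of reporter signal over DMSO so agonist or activator.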 The procedure, abridged: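 Exposure: 24 h, transiently transfected HepG2 cells. Endpoint: GAL4-UAS reporter mRNA, RT-PCR with capillary electrophoresis fluorescence. Baseline: DMSO; increases fitted.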

The target in experiment [12] is human RAR-related Orphan Receptor gamma (RORg), RORC (gene 6097) (UniProt P51449). Nature of the experiment: ATG_RORg_TRANS: Attagene TRANS-FACTORIAL HepG2 Assay for human RAR-related Orphan Receptor gamma (RORg) (AID 2283011). The procedure, abridged: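 First, HepG2 liver cells were transfected with GAL4-UAS-driven reporter constructs and the RORg-Gal4 fusion. Next, they were treated with chemical for 24 h. Finally, reporter mRNA was quantified by RT-PCR and capillary electrophoresis, with upward activity fitted against DMSO.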

Experiment [13] in a line: ATG_XTT_Cytotoxicity: Cytotoxicity Assessment in the Attagene TRANS-FACTORIAL HepG2 Assay (AID 2283584). The procedure, abridged:
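Cells: human HepG2, transiently transfected with MRTU reporter constructs. Exposure 24 h. Readout: XTT, cell number. Baseline/neg ctrl DMSO; loss-of-signal scored.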

A short description of experiment [14]: TOX21_p53_BLA_p3_viability: Viability Assessment in the Tox21 HCT-116 p53 Agonism Beta-lactamase Assay, Phase 3 (AID 2283593).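 Note: cells exposed to compound for 16 h before reading.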 The procedure, abridged: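 HCT-116 cells (4000/well) rested 5 h at 37C, then got DMSO compounds by pin tool (217-fold dilution) for 16 h at 37C, 5% CO2. After the bla read, CellTiter-Glo was added and luminescence read at 30 min, room temperature.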

The target of experiment [15] is Cellular tumor antigen p53 (Homo sapiens) (UniProt P04637). Nature of the experiment: TOX21_p53_BLA_p3_ratio: Tox21 HCT-116 p53 Agonism Beta-lactamase Assay, Ratio, Phase 3 (AID 2283596). The method in brief: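 Cells were seeded at 4000/well, rested 5 h at 37C, then dosed with DMSO compound solutions (217-fold dilution) for 16 h. CCF4-AM substrate was loaded for 2 h at room temperature, and the 460/530 nm emission ratio was fitted for gain of signal versus DMSO.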

Experiment [16] addresses Oxysterols receptor LXR-alpha (Homo sapiens) (UniProt Q13133). Nature of the experiment: ATG_LXRa_TRANS: Attagene TRANS-FACTORIAL HepG2 Assay for human Liver X Receptor alpha (LXRa) (AID 2282980). The conditions noted are these: HepG2 Attagene TRANS reporter, LXRa transactivation. The procedure, abridged:
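Transfect HepG2 with GAL4-UAS multiplex reporter constructs (TRANS format, chimeric receptor-GAL4); treat 24 h; extract RNA, reverse-transcribe, PCR-amplify, FAM-label, HpaI-digest; resolve fragments by capillary electrophoresis. Upward response vs DMSO.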

In experiment [17] the target is human RAR-related Orphan Receptor beta (RORb), RORB (gene 6096) (UniProt Q92753). Nature of the experiment: ATG_RORb_TRANS: Attagene TRANS-FACTORIAL HepG2 Assay for human RAR-related Orphan Receptor beta (RORb) (AID 2283010).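 For AC50: potency for increased reporter mRNA meaning activation of RORb-Gal4 chimera.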 The procedure, abridged: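 Multiplexed transcription-factor reporter assay: HepG2 cells transiently carrying NR-Gal4/GAL4-UAS constructs, 24 h treatment, mRNA quantified by RT-PCR plus capillary electrophoresis fluorescence; activity scored as induction over DMSO.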

A short description of experiment [18]: TOX21_p53_BLA_p2_viability: Viability Assessment in the Tox21 HCT-116 p53 Agonism Beta-lactamase Assay, Phase 2 (AID 2283591).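 Note: compound exposure lasted 16 h at 37 °C; actives lower the ATP signal meaning cytotoxicity.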 The procedure, abridged:
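HCT-116 p53-bla cells (4000/well) rested 5 h at 37C, then received compounds in DMSO (217-fold dilution) for 16 h at 37C, 5% CO2. After the CCF4 read, CellTiter-Glo was added; ATP luminescence was read after 30 min at room temperature.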

Experiment [19] is described as follows: TOX21_p53_BLA_p4_viability: Viability Assessment in the Tox21 HCT-116 p53 Agonism Beta-lactamase Assay, Phase 4 (AID 2283597).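 Note: hits lower the luminescence signal meaning cytotoxicity.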 The method in brief:
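Readout: ATP luminescence (CellTiter-Glo), measured 30 min after reagent addition at RT. The reagent followed a 2 h CCF4-AM incubation, and the cells had been exposed to compound for 16 h at 37C.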

The source of these data is PubChem BioAssay (EPA / NIEHS).

Several values for one entry are separate records, joined by “and”; a condition that tells them apart may be missing. Equal values may be shown once. Inconclusive results are not listed. The source holds several records for some structures; these can differ, active in one and inactive in another. Activity calls are given as the source filed them. Rule for the calls, unless noted: active = hit-call score of the fitted dose curve at least 0.9, where 1 is the maximum; inconclusive = response in the unintended direction; inactive = score below 0.9.

Retinoic acid receptor alpha (Homo sapiens), sequence (P10276 whole entry, looked up): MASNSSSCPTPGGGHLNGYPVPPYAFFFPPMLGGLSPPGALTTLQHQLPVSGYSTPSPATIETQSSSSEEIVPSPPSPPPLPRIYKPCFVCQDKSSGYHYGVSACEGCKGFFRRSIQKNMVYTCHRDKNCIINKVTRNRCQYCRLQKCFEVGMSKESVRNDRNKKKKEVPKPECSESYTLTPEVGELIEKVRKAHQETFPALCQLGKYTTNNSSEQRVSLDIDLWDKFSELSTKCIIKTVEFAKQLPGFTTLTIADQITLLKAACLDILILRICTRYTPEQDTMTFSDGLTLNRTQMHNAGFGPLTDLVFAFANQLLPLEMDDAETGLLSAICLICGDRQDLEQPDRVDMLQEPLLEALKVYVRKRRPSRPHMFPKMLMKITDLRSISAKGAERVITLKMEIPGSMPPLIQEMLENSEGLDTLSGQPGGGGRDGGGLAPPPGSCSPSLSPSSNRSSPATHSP
Bile acid receptor (Homo sapiens), sequence (Q96RI1 whole entry, looked up): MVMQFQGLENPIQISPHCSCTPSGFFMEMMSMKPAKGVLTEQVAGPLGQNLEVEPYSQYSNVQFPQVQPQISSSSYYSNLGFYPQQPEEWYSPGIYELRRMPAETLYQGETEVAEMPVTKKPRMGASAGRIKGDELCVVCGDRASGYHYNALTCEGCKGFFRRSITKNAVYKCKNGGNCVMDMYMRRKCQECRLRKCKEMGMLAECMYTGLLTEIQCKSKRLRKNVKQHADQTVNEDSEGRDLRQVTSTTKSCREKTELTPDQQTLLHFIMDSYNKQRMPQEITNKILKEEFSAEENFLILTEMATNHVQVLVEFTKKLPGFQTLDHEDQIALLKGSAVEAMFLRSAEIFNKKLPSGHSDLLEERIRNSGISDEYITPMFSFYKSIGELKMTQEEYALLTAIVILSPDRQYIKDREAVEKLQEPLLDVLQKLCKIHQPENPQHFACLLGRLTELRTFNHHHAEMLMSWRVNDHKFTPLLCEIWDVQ
Cellular tumor antigen p53 (Homo sapiens), sequence (P04637 whole entry, looked up): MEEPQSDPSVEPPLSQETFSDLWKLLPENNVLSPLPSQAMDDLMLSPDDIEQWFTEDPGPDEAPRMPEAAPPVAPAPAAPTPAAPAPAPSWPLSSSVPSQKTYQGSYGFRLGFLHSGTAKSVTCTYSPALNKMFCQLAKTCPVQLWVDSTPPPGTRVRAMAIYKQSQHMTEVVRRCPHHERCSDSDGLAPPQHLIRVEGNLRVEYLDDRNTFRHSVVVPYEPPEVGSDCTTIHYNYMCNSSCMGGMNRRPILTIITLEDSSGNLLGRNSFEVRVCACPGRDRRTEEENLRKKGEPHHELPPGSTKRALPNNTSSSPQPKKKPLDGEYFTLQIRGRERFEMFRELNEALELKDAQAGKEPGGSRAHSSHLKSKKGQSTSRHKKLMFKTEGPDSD
Nuclear receptor subfamily 1 group I member 2 (Homo sapiens), sequence (O75469 whole entry, looked up, the tested form may be a part): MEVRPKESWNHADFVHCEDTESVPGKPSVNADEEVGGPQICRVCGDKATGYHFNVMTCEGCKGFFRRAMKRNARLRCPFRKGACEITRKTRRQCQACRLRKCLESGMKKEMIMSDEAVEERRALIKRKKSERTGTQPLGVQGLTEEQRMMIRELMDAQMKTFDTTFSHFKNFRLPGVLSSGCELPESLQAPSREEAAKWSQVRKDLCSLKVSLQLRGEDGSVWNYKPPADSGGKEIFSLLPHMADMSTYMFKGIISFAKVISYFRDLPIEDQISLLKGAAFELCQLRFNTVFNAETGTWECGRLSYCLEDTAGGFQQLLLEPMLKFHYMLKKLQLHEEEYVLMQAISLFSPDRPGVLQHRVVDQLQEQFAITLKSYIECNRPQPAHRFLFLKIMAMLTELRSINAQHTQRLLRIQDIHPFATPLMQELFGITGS
Nuclear receptor subfamily 4 group A member 2 (Homo sapiens), sequence (P43354 whole entry, looked up, the tested form may be a part): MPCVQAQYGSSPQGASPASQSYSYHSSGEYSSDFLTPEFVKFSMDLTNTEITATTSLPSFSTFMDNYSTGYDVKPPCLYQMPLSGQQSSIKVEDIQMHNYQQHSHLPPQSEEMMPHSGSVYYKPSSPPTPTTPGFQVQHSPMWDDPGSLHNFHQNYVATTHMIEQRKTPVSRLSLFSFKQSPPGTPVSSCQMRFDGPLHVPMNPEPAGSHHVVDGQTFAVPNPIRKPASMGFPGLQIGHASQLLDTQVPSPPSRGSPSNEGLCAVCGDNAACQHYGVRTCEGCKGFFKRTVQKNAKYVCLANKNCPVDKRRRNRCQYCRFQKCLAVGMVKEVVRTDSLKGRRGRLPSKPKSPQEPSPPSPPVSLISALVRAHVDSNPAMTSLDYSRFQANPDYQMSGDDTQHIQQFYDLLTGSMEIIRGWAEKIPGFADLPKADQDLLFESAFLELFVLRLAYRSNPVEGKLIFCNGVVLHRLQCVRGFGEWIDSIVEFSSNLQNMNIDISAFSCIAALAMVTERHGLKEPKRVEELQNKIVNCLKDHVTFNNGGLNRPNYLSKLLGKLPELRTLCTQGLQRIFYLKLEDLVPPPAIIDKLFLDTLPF
Hepatocyte nuclear factor 4-alpha (Homo sapiens), sequence (P41235 whole entry, looked up, the tested form may be a part): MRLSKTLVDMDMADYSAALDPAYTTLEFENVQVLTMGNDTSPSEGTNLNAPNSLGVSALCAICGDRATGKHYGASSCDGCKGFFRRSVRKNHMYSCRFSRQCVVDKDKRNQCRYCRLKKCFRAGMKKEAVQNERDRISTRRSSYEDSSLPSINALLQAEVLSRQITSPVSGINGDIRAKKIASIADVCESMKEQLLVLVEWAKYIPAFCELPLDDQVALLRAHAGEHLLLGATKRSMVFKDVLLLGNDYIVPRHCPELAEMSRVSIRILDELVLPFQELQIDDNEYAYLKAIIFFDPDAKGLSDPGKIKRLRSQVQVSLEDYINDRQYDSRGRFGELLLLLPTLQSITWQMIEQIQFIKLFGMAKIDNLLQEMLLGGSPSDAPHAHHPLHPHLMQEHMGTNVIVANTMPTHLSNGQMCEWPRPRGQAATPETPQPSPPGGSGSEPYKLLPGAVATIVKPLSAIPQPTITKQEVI
human Peroxisome Proliferator-activated Receptor delta (PPARd), PPARD (gene 5467), sequence (Q03181 whole entry, looked up, the tested form may be a part): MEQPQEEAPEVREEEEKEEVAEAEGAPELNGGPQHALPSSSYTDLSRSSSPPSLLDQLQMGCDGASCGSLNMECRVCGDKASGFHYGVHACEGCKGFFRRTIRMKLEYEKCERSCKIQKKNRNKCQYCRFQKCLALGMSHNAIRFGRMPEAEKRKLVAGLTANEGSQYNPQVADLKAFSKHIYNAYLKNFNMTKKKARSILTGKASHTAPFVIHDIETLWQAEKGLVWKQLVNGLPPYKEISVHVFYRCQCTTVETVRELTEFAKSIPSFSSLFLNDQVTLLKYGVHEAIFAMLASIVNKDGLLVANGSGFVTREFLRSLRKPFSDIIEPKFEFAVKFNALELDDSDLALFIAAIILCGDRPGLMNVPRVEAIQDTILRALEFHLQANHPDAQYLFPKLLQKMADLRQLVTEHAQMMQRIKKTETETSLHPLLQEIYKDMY
human Peroxisome Proliferator-activated Receptor alpha (PPARa), PPARA (gene 5465), sequence (Q07869 whole entry, looked up, the tested form may be a part): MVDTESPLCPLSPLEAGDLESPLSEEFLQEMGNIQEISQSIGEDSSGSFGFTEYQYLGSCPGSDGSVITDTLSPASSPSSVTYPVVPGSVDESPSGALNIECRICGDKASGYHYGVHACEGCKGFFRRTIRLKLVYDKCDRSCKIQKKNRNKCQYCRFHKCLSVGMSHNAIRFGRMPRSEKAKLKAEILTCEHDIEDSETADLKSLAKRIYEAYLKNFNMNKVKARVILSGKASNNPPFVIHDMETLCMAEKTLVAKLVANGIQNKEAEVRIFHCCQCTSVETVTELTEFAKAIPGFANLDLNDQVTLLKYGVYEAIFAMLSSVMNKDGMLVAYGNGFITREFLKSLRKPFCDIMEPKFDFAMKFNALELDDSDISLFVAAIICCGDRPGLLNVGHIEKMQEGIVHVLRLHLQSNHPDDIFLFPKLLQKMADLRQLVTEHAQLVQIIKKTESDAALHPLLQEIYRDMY
Oxysterols receptor LXR-beta (Homo sapiens), sequence (P55055 whole entry, looked up, the tested form may be a part): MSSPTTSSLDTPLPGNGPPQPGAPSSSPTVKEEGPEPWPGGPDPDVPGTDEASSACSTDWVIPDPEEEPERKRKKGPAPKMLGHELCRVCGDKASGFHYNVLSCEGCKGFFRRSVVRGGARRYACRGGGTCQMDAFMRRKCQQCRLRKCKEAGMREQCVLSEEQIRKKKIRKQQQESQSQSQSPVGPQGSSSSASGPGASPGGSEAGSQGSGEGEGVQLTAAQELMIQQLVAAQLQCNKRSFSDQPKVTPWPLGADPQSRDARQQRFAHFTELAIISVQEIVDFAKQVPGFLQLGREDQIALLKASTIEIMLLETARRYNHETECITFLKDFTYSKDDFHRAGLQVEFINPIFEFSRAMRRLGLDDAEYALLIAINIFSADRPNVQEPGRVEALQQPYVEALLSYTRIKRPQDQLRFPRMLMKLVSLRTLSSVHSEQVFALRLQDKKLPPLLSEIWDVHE
human Vitamin D Receptor (VDR), VDR (gene 7421), sequence (P11473 whole entry, looked up, the tested form may be a part): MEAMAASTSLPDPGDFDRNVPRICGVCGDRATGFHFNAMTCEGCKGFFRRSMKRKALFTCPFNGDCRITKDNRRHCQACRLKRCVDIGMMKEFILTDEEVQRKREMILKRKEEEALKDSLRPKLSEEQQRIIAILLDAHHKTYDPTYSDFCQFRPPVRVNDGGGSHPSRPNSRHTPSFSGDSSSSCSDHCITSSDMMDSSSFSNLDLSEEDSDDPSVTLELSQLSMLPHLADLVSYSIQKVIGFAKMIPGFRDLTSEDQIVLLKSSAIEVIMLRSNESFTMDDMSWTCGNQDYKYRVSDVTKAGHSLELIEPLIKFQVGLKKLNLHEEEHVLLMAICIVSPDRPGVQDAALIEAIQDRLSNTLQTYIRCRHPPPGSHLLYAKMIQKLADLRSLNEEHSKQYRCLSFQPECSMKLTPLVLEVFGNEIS

One may read the AC50 as the concentration giving half of the maximal activity seen. For the compound `CC(C)(C)C(O)C(Oc1ccc(-c2ccccc2)cc1)n1cncn1` (centres undefined), the AC50 is 55.2 µM (active) in experiment [1], 53.9 µM (active) in experiment [3] and 1.78 µM (active) in [5]. The compound was classed as inactive in experiment [2], in experiment [4], in [6] and in experiment [7].

Consider `Nc1ccc(-c2ccc(N)c(N)c2)cc1N`, for which the call in experiment [8], in [1], in [9], in experiment [10], in experiment [11] and in experiment [4] was inactive. Besides, the compound was classed as inactive in experiment [12], in experiment [6] and in experiment [13].

Take `Oc1cc(Cl)ccc1Cl`: the outcome in experiment [8], in experiment [2], in experiment [11], in experiment [4], in [5] and in [13] was inactive. For the same compound, the result in experiment [14], in experiment [15] and in experiment [7] was inactive.

On to `C[C@]12CC[C@H](O)C[C@H]1CC[C@@H]1[C@@H]2C[C@@H](O)[C@]2(C)[C@@H](C3=CC(=O)OC3)CC[C@]12O`, for which the compound was classed as inactive in experiment [1], in [16], in experiment [9], in experiment [3], in [4] and in experiment [5]. In addition, the result in [12], in [6] and in experiment [13] was inactive. In addition, the concentration at half-maximal activity (AC50) in experiment [11] was 1.78 µM (active); in [17], 1.29 µM (active).

Consider `O=P1(NCCCl)OCCCN1CCCl` (centres undefined), for which the result in [8], in [9], in experiment [10], in [11], in [5] and in [17] was inactive. The compound was classed as inactive in experiment [13] and in experiment [7].

`CC(C)(c1cc(Cl)c(O)c(Cl)c1)c1cc(Cl)c(O)c(Cl)c1`: the call in experiment [9], in [10], in experiment [4], in experiment [6] and in [14] was inactive. In addition, the half-maximal activity concentration (AC50) in [3] was 47.9 µM (active); in [5], 1.87 µM (active); in experiment [18], 46.1 µM (active) and 33.1 µM (active); in experiment [14], 65.5 µM (active); in [15], 48.2 µM (active) and 17.7 µM (active).

`N#Cc1cccc(C#N)c1`: the compound was classed as inactive in [8], in [2], in [16], in experiment [11], in [5] and in experiment [13]. The compound was classed as inactive in experiment [18], in experiment [14], in experiment [15] and in [19].
